An excerpt weighted towards active compounds, which were near 12% of everything screened.
Sm TGR block = inhibitors of Schistosoma mansoni thioredoxin glutathione reductase | Potency, µM (top dose mostly 114 µM), actives largely listed as inhibitors | AID 485364 | 3% of 360,000 active | purified TGR, DTNB reduction, TNB absorbance 405 nm; also: nearly all actives have a fitted effect of over 60% in size
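TGR 20 nM + NADPH 100 uM (dispensed conc.), cpd preinc 15 min RT; start with NADPH (500 uM addition) then DTNB (15 mM addition). Kinetic TNB absorbance, 405 nm filter. Four-parameter Hill fit across titration.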
Pf growth 48h = P. falciparum growth inhibition at 48 hours (one generation). P. falciparum luciferase growth in erythrocytes, 48 h. Potency, µM (titrated, usually from 28.7 µM), usual class: inhibitors. 5.9% of 310,000 active. AID 504832
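Compounds are pin-transferred into medium, infected erythrocytes (2% hematocrit, 0.1% parasitemia final) are added, and plates sit one parasite generation at 37 C in 5% CO2. Detection reagent is then added and luminescence measured.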
Pf growth 96h = inhibits malaria parasite growth, 96 h; P. falciparum luciferase reporter growth, 96 h; Potency, µM (highest dose often 28.7 µM), actives largely listed as inhibitors; 6.9% of 320,000 active; AID 504834
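Readout is luminescence from an integrated firefly luciferase in P. falciparum. Red cells, 2% hematocrit and 0.05% parasitemia final, were cultured with compound through two parasite generations (96 hours) at 37 C, 5% CO2.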
SARS PLpro yeast = blocks SARS-CoV papain-like protease in a yeast assay; AID 485353; 0.19% of 330,000 active; Potency, µM (doses to about 32.9 µM), usual class: activators; S. cerevisiae expressing SARS-CoV PLpro, growth rescue; calls by dose curve; also: nearly all actives have a fitted effect of over 55% in size
Hits are given with their value; . = inactive; ? = inconclusive; / = not tested or not shown; [ ] = dose if it differs, or a comment. Unless noted, calls follow the shape of the dose curve; as a rule, active = well fitted curve in the direction sought with a large enough effect; inconclusive = small, poorly fitted or top-dose-only effect, or another doubt; inactive = no such curve, though single readings can be large; an effect the other way counts as inactive or inconclusive.

SMILES	Sm TGR block	Pf growth 48h	Pf growth 96h	SARS PLpro yeast
Cn1c(SCc2cccc(Br)c2)nnc1-c1ccncc1	.	.	?	.
Cc1ccc(C)c(N2CCN(C(=O)C3CCC(CNS(=O)(=O)c4ccc(Br)s4)CC3)CC2)c1 (stereo unspecified)	.	/	/	/
O=C(Nc1cccc(NC(=O)c2cccs2)c1)c1ccc([N+](=O)[O-])o1	?	11.7µM	3.29µM	.
CCCN1CCN(CCNC(=O)Nc2ccccc2OCC)CC1	.	/	/	/
CCCC(c1nnnn1C1CCCCC1)N1CCN(C(=O)c2ccco2)CC1 (stereo unspecified)	.	3.7µM	.	/
CC(/C=N/NC(=O)c1nnn(-c2nonc2N)c1C(C)C)=C\c1ccco1	?	.	.	.
COc1ccc(C(CNC(=O)c2oc3ccccc3c2C)N2CCCCC2)cc1 (stereo unspecified)	.	/	/	/
Fc1ccc(C(c2nnnn2Cc2ccccc2)N2CCSCC2)cc1 (stereo unspecified)	.	?	/	.
CCCCCC(=O)NNC(=O)c1c(O)c2ccccc2n(CC)c1=O	.	?	10µM	.
COc1ccc(C(CNC(=O)COc2ccccc2)N2CCCCC2)cc1 (stereo unspecified)	.	?	15µM	.
C/C(=N\Nc1cccc2cccnc12)c1ccccn1	.	.	.	.
COc1ccc(C(CC(=O)O)N2C(=O)CCC2=O)cc1 (stereo unspecified)	.	.	.	.
COc1ccc(-c2cc(C(F)(F)F)nc(SCC(=O)N(C)Cc3ccccc3)n2)cc1	.	/	/	/
OC(CNCCc1ccccc1)c1ccccc1 (stereo unspecified)	.	5.86µM	5.86µM	.
COc1ccc(NC(=O)c2oc3ccccc3c2NC(=O)C2CCCO2)cc1OC (stereo unspecified)	.	?	.	.
O=C(Nc1nc(-c2ccco2)c(-c2ccco2)s1)c1c(F)cccc1Cl	22µM	.	.	.
Cc1ccc(N(Cc2ccccc2)C(=O)c2cccc(S(=O)(=O)N3CC(C)OC(C)C3)c2)cc1 (stereo unspecified)	.	10.4µM	?	.
CC1=CC(C)[C@@H]2COC(c3ccc(O)cc3)[C@H]1C2C (stereo partly specified)	.	?	9.3µM	.
O=C(CCCO)NNc1c2ccccc2nc2ccccc12	.	1.5µM	1.3µM	.
O=C(COc1ccccc1Cl)NCC1(N2CCOCC2)CCCCC1	.	/	/	/
CC(=O)c1ccc(NC(=O)COC(=O)c2ccccc2N=Nc2ccc(N(C)C)cc2)cc1	.	?	?	.
Cc1ccc(-c2nc(S(=O)(=O)c3ccc(C)cc3)c(SCC(=O)NC3CCCCC3)o2)cc1	.	/	/	/
COCCN1C(=S)N[C@@H](c2ccccc2)C(C(=O)OC)=C1C	31.6µM	?	.	.
CC[n+]1c(/C=C2\C=C(C)CC(C)(C)C2)sc2ccccc21	14.1µM	0.329µM	?	.
C=CCn1c(=S)[nH]c2cc(C(=O)Nc3ccc(F)cc3)ccc2c1=O	.	.	?	.
SMILES	Sm TGR block	Pf growth 48h	Pf growth 96h	SARS PLpro yeast
COc1ccc(CNCCc2cccc(F)c2)c2ccccc12	.	?	13µM	.
Cc1ccc(S(=O)(=O)N(Cc2ccccc2)c2ccccc2C(=O)NCc2ccco2)cc1	?	10µM	5.9µM	.
Cc1nn(C(=O)N(C)C)c(C)c1CN1C(=O)c2ccccc2C1=O	.	.	?	?
O=C(OCc1c(F)cccc1Cl)c1cccnc1Cl	.	.	.	.
CCC(c1nnnn1CCc1ccccc1)N1CCN(C(=O)c2ccco2)CC1 (stereo unspecified)	.	.	9.3µM	.
CCOC(=O)C1=C(c2ccccc2)NC(=S)NC1c1cc([N+](=O)[O-])ccc1OC (stereo unspecified)	.	12µM	.	.
C[C@H](NC(=O)c1ccccc1)C(=O)N1CCN(Cc2ccc3c(c2)OCO3)CC1	/	/	/	.
O=S(=O)(NCCc1csc2nc(-c3ccc(Cl)cc3)nn12)c1ccc2c(c1)OCCO2	.	/	/	/
Cc1cc(N2CCN(C)CC2)nc2ccc(NC(=O)Nc3ccccc3Br)cc12	.	/	/	/
Clc1ccc(/C=C/c2nc3ccccc3[nH]2)c(Cl)c1	.	.	.	.
CCCCOC(=O)Nc1ccc(C(=O)OCCC)cc1	.	.	.	.
CC(=O)N1CCN(c2ccc(NC(=O)c3ccc([N+](=O)[O-])o3)cc2Cl)CC1	?	?	5.22µM	.
CC(=O)Nc1c2c(nn1-c1ccc(C)cc1C)CSC2	.	?	10.4µM	.
CN1CCN(c2c(/C=N/O)c3ccccc3n2C)CC1	.	.	.	.
COc1cc(/C=C2/SC(=Nc3ccc(O)cc3)NC2=O)cc(OC)c1O	.	3.7µM	1.9µM	.
Oc1cccc(C2c3[nH]c4ccccc4c3CCN2Cc2ccoc2)c1 (stereo unspecified)	17.8µM	?	.	.
Cc1ccccc1-c1nc(CS(=O)(=O)CC(=O)N(C)C2CCCCC2)c(C)o1	8.91µM	.	.	.
CCOc1ccccc1N(C(=O)c1snc(C(N)=O)c1N)C(C(=O)NCC1CCCO1)c1ccc2ncccc2c1 (stereo unspecified)	.	?	?	.
Cc1ccc2oc(=O)c3cc(C(=O)Nc4ccc(F)cc4F)sc3c2c1	.	/	/	/
CN(CC(=O)Nc1ccc(F)cc1)C(=O)c1cccc(S(=O)(=O)N2CCN(c3ccc(F)cc3)CC2)c1	.	12µM	?	.
Cc1ccc2c(c1)N(C(=O)N1CCC(C(=O)NC3CCCCCC3)CC1)CC(C)O2 (stereo unspecified)	.	/	/	/
C/C=C(\C)C(=O)Nc1cccc(C2=NOC3(C2)C[C@@H](C(N)=O)N(C(=O)c2cc([N+](=O)[O-])cc([N+](=O)[O-])c2C)C3)c1 (stereo partly specified)	?	?	?	.
CCOc1cc(N2CCOCC2)c(OCC)cc1NC(=O)c1c(-c2ccccc2Cl)noc1C	.	5.86µM	?	.
COc1cccc(NC(=O)CN(C)C(=O)c2cccc(S(=O)(=O)Nc3ccccc3OC)c2)c1	.	13µM	?	/
O=C(NNc1c2ccccc2nc2ccccc12)c1ccccc1Cl	.	?	?	.
SMILES	Sm TGR block	Pf growth 48h	Pf growth 96h	SARS PLpro yeast
O=C(NCc1ccccc1)C(c1ccccc1)N(Cc1cccs1)C(=O)c1cnccn1 (stereo unspecified)	.	.	0.26µM	.
CCCCCCn1c(=O)c(C(=O)Nc2nc(CC(=O)OCC)cs2)c(O)c2ccccc21	.	12µM	.	.
COC(=O)c1nn(-c2nc(-c3cccc(OC)c3)cc(C(F)(F)F)n2)cc1[N+](=O)[O-]	.	.	?	.
Cc1cc(C)c2ccc3c(C)c(C)nc3c2[nH]1	.	3.7µM	.	.
CCCN(CC1CC1)C(=S)NC(=O)C1CC1	.	.	.	.
NC1=NC[C@@H](Cc2ccc(O)cc2)N1CCCCC1CCCCC1	.	1.9µM	1.2µM	.
COc1cc(Nc2ccccn2)cc(C(=O)Nc2cccc(C(F)(F)F)c2)c1	?	?	.	.
COc1cccc(C(=O)Nc2sc(C(C)C)cc2C(N)=O)c1OC	.	?	13.1µM	.

Screening data (PubChem BioAssay)
